High-throughput results: PubChem, The Scripps Research Institute Molecular Screening Center
This is one part of a sample in which hits are shown more often than they occur.
GBA enhancer: GBA activity enhancers in patient fibroblasts, primary screen, cell-based | Lysosomal acid glucosylceramidase (Homo sapiens), P04062 | L444P Gaucher fibroblasts, 4-MU-glucoside fluorescence, 3 days | activation, % at 10 µM | hit rate 0.44% among 30,000 | AID 784, 2007; in the data active means activation above about 65%
Target sequence (P04062 whole entry L483P): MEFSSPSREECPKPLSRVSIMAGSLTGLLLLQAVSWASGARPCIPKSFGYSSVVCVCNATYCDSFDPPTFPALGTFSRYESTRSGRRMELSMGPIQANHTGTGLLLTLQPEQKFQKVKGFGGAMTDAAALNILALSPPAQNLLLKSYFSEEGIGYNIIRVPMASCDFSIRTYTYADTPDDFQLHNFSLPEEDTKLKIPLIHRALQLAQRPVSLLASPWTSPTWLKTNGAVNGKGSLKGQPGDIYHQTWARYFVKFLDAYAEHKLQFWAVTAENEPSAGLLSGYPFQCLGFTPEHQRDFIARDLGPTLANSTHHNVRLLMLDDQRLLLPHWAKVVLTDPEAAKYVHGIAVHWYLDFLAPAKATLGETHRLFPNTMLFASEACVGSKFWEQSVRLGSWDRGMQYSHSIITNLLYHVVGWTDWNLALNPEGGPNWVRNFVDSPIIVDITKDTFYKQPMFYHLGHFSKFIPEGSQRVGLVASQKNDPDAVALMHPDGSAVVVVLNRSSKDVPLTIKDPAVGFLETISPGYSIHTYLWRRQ
Hits are given with their value; i = inactive.

SMILES	GBA enhancer
O=S(=O)(Cc1ccccc1)N1CCc2ccccc21	i
c1ccc2c(c1)ncn2CCn1cnc2ccccc21	i
CC(OC(=O)c1nsc(Cl)c1Cl)C(=O)NCc1cccs1 (configuration not stated)	79
N#CN(CC(N)=O)c1nc(N2CCCCC2)nc(N2CCCCC2)n1	i
COCCNC(=O)C(C)OC(=O)c1nsc(Cl)c1Cl (configuration not stated)	i
CCCc1nn(CCc2ccccn2)c(N)c1CC	i
CC(C)CCn1nnnc1C(c1ccccc1)N1CCC(C(N)=O)CC1 (configuration not stated)	87.0
Cc1cc(NC(=O)CSc2nc(-c3ccccc3)c(C#N)c(=O)[nH]2)no1	i
Cc1ccc(C)c(NC(=O)C2CC(O)CN2C(=O)OC(C)(C)C)c1 (configuration not stated)	72
OC(COCC1CC=CCC1)Cn1cnc2ccccc21 (configuration not stated)	151.3
Cc1nonc1NC(=O)OCCN1CCOC1=O	88
O=C(NCCCN1CCCC1=O)c1ccc2c(=O)n(Cc3ccco3)c(=S)[nH]c2c1	115
CN1CCN(S(=O)(=O)c2ccc(NC(=O)Nc3cccc(Cl)c3)cc2)CC1	i
Cn1c(Sc2nc3ccccc3n2C)nc2ccccc21	i
COCCCn1c(SCC(=O)N2CCCCC2C)nnc1-c1ccco1 (configuration not stated)	i
O=C(CCCN1Cc2ccccc2C1)c1ccc(F)cc1	i
Cc1ccc(OCC(=O)Nc2cccc(-c3nnc(-c4ccccc4)o3)c2)cc1	i
CCN(CC)S(=O)(=O)c1ccc2c(c1)nc(SCc1nc3ccsc3c(=O)[nH]1)n2CC	i
CCOC(=O)N1CCC(NC(=O)CCC(=O)N2CC(C)Oc3ccc(Cl)cc32)CC1 (configuration not stated)	i
CCOc1cc2[nH]c(=O)n(CCCCC(=O)NC3CCCCC3)c(=O)c2cc1OCC	i
CC(C)(O)c1cn(-c2nonc2N)nn1	i
Cc1cc(-c2nnc(SCc3cccnc3)o2)no1	86.1
Cc1ccc(C)c(OCC(=O)Nc2nonc2NC(=O)COc2cc(C)ccc2C)c1	i
COCCCn1c(SCC(=O)n2c(C)c(C)c3ccccc32)nnc1-c1ccoc1C	i
CN(c1ccccc1)C(c1ccc(F)cc1)c1nnnn1C1CCCC1 (configuration not stated)	i
SMILES	GBA enhancer
CCCn1c(SCC(=O)N2CCCCC2)nnc1-c1ccco1	i
COc1ccc(-c2csc(NCc3ccco3)n2)cc1	i
Cn1cc(C(=O)N2CCN(C(=O)c3ccco3)CC2)c2c3ccccc3n(C)c2c1=O	i
Cc1ccc(C)c(/C(O)=C2\C(=O)C(=O)N(CCCn3ccnc3)C2c2ccncc2)c1 (configuration not stated)	84
CN(C)c1ccc(-c2nc3ccccc3n2C)cc1	80.7
Cc1cc(-c2nnc(SCC(=O)NC3CCCC3)o2)no1	i
C=CCn1c(-c2ccco2)n[nH]c1=S	i
CC1(C)CC(=O)C2=C(C1)OC(N)=C(C#N)C21CCN(Cc2ccccc2)CC1	i
CC(=O)c1cccc(NC(=O)N2CCCC2C(=O)NCc2ccc(C)cc2)c1 (configuration not stated)	i
CCOc1ccc(-c2nc(-c3ccc(OC)cc3)no2)cc1OCC	i
CC1Cc2cc(/C(O)=C3/C(=O)C(=O)N(CCCN(C)C)C3c3ccncc3)ccc2O1 (configuration not stated)	i
O=C(c1cccnc1)N1CCN(C(=O)c2ccccc2F)CC1	i
N#CCSc1nnc(COc2ccc3ccccc3c2)o1	i
Cc1cccc(NC(=O)C2CC(O)CN2C(=O)OCc2ccccc2)c1 (configuration not stated)	i
Cn1cc(SCC(=O)Nc2nc3ccccc3s2)c2ccccc21	i
CC(=O)c1cccc(NC(=O)N2CCCC2C(=O)Nc2ccccc2C)c1 (configuration not stated)	i
COc1cc(OC)nc(NC(=O)CSc2nc3ccccc3[nH]2)n1	i
COc1ccc(C(=O)n2nc(-c3ccccc3)nc2N)cc1OC	70.9
CCCCN(CC)S(=O)(=O)c1ccc(C(=O)Nc2nnc(CSC)o2)cc1	81
CCOC(=O)c1ccc(NC(=O)CSC2=NC(=O)C(CC)C(=O)N2)cc1 (configuration not stated)	145
COc1cc(NC(=O)c2ccc3c(=O)n(Cc4ccco4)c(=S)[nH]c3c2)cc(OC)c1OC	i
CCC(=O)Nc1cc(C)c(NC(=O)c2ccccc2OC)cn1	i
CCC1C(=O)N=C(SCC(=O)Nc2cccc3ccccc23)NC1=O (configuration not stated)	i
COCCn1c(CNc2ccc(F)cc2)nnc1SCC(=O)Nc1ccc(OC)cc1OC	i
C=CCn1c(-c2cc(OC)c(OC)c(OC)c2)n[nH]c1=S	i
SMILES	GBA enhancer
Cc1cc(C)c(S(=O)(=O)n2nc(C)c(Br)c2C)c(C)c1	i
O=C(OCn1nnc2ccccc2c1=O)c1ccc2c(=O)n3c(nc2c1)CCC3	i
O=S(=O)(NCc1csc(-c2cccnc2)n1)c1ccc2c(c1)OCCO2	109
C=CCn1c(CCC(=O)O)ccc1-c1ccccc1	i
CCN1CCN(CCCNC(=O)C(NC(=O)C2CCC(C)CC2)C(C)C)CC1 (configuration not stated)	i
COC(=O)c1ccc2c(=O)n(CCCN3CCCC3=O)c(=S)[nH]c2c1	i
CC(C)CCn1nnnc1C(c1ccccc1F)N1CCC(C(N)=O)CC1 (configuration not stated)	i
CCCN(CCC)S(=O)(=O)c1ccc(C(=O)Nc2nnc(CSC)o2)cc1	i
Cc1nc(NC(=O)c2ccccc2)sc1-c1csc(NCc2ccco2)n1	i
COC(=O)c1cc(C(=O)OC)cc(N2C(=O)CN=C2Nc2nc(C)cc(C)n2)c1	i
Cc1nc(C)c(-c2csc(NCc3ccco3)n2)s1	97.8
Nc1nc(C2CCCN2S(=O)(=O)c2ccc(Cl)cc2)cs1 (configuration not stated)	i
CCN1CCCC1CNC(=O)C(NC(=O)C1CCC(C)CC1)C(C)C (configuration not stated)	i
CCOC(=O)C1CCN(S(=O)(=O)c2c(C)n[nH]c2C)CC1	i
Cc1cc(=O)[nH]c(SCC(=O)Nc2nc3c(s2)CCCC3)n1	i
COc1ccccc1C(=O)Nn1cnc2ccccc2c1=O	i
FC(F)(F)c1ccc(N2CCOCC2)c(Nc2nc3ccccc3n3cnnc23)c1	75
CC(C)CCNC(=O)CN(C(=O)CCC(=O)Nc1ccccn1)c1ccc2c(c1)OCO2	i
O=C(Nc1cccc(Cl)c1)Nc1nccs1	i
CCCCOC(=O)C1=C(C)Nc2ncnn2C1c1cc(OC)c(OC)cc1OC (configuration not stated)	i
CCCCN(CCCC)S(=O)(=O)c1ccc(C(=O)Nc2nnc(CSC)o2)cc1	i
COCc1c(C)cc(C)c(/C=N/O)c1C	i
CCCCNC(=O)c1cn(C)c2ccc(S(=O)(=O)N3CCOCC3)cc2c1=O	i
Nc1nc(-c2ccc(Cl)cc2)nn1C(=O)c1cccnc1	i
